Inconclusive results are not listed. The source made the active and inactive calls. Unless noted, calls come from the whole dose curve; as a rule, active = well fitted curve in the direction sought with a large enough effect in the repeat runs; inconclusive = weak or mixed curves; inactive = no such curve, though single readings can be large; an effect the other way counts as inactive or inconclusive.
Key:
[1] = qHTS assay to identify aromatase inhibitors - cell viability counter screen (AID 743084);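 note: cells stimulated with testosterone during compound exposure; nearly all actives have a fitted effect of over 55% in size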
[2] = target: Aryl hydrocarbon receptor (Homo sapiens) (UniProt P35869); experiment: qHTS assay to identify small molecule that activate the aryl hydrocarbon receptor (AhR) signaling pathway (AID 743085);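 note: HG2L7.5c1 human HepG2 liver cells with stably integrated DRE-driven firefly reporter; series mostly up to about 70 µM; nearly all actives have a fitted effect of over 15% in size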
Method in brief: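 Stably transfected human liver carcinoma cells (HG2L7.5c1; 20 DRE-firefly luciferase) were incubated 5 h, dosed, and kept 24 h at 37C. Agonism was scored from increased luciferase luminescence.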

[3] = qHTS assay to identify small molecule that activate the aryl hydrocarbon receptor (AhR) signaling pathway - cell viability counter screen (AID 743086);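 note: HepG2 liver cells carrying the AhR DRE luciferase reporter; series mostly up to about 70 µM; nearly all actives have a fitted effect of over 45% in size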
Method in brief: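 HepG2-AhR-luc (HG2L7.5c1) cells, 4000/well, treated 24 h at 37 C with compound; viability measured as CellTiter-Fluor fluorescence after 30 min in the same wells as the luciferase read.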

[4] = target: Peroxisome proliferator-activated receptor gamma (Homo sapiens) (UniProt P37231); experiment: qHTS assay to identify small molecule antagonists of the peroxisome proliferator-activated receptor gamma (PPARg) signaling pathway (AID 743191; calls by dose curve; note: series mostly up to about 63 µM; nearly all actives have a fitted effect of over 30% in size)
Method in brief: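 GeneBLAzer PPARg UAS-bla HEK293H cells, 5 h post-plating, exposed to compounds 17 h at 37C. LiveBLAzer B/G FRET substrate added for 1 h at room temperature; beta-lactamase reporter read by fluorescence intensity.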

[5] = qHTS assay to identify small molecule antagonists of the peroxisome proliferator-activated receptor gamma (PPARg) signaling pathway - cell viability counter screen (AID 743194); note: nearly all actives have a fitted effect of over 55% in size
Method in brief: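 Cytotoxicity counter screen in PPARg-bla HEK293H cells, same wells as reporter assay. Compounds plus 50 nM rosiglitazone (final) for 17 h at 37 C, then viability read by CellTiter-Glo luminescence.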

[6] = qHTS assay for small molecule agonists of the antioxidant response element (ARE) signaling pathway (AID 743202; active = well fitted activation curve with a large enough effect in the signal ratio in the repeat runs, not every such curve was filed as active; the % refers to the signal ratio)
Method in brief: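 Agonist mode reporter screen: HepG2 cells with ARE-controlled beta-lactamase are incubated with test compounds for 16 h at 37 C, and beta-lactamase activity is measured as fluorescence of cleaved B/G FRET substrate.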

[7] = qHTS assay for small molecule agonists of the antioxidant response element (ARE) signaling pathway - cell viability counter screen (AID 743203; calls by dose curve; note: nearly all actives have a fitted effect of over 55% in size)
Method in brief: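 Compounds in DMSO were pinned onto ARE-bla HepG2 cells plated 5 hrs earlier at 2,000 cells/well. Sixteen hours later at 37C/5% CO2, CellTiter-Glo was added and luminescence measured after 30 min at room temperature.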

[8] = qHTS assay for small molecule activators of the heat shock response signaling pathway - cell viability counter screen (AID 743209); note: nearly all actives have a fitted effect of over 50% in size
Method in brief: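 Counter screen for cytotoxicity in HeLa HSE-bla reporter cells. Treatment was 5 h at 37 C; viability was detected by luminescent ATP assay (CellTiter-Glo) in the same wells as the beta-lactamase read.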

[9] = qHTS assay for small molecule activators of the heat shock response signaling pathway (AID 743210; active = well fitted activation curve with a large enough effect in the signal ratio in the repeat runs, with a control signal flat, not every such curve was filed as active; the % refers to the signal ratio;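 note: HeLa cells with beta-lactamase reporter driven by heat shock elements; series mostly up to about 63 µM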)
Method in brief: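 Quantitative high-throughput format using an engineered HeLa line in which heat shock response elements drive beta-lactamase; after 5 h with compound, cells received a B/G FRET substrate and fluorescence was read.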

[10] = qHTS assay to identify small molecule agonists of the peroxisome proliferator-activated receptor delta (PPARd) signaling pathway - cell viability counter screen (AID 743211); note: nearly all actives have a fitted effect of over 55% in size
Method in brief: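 In the same wells used for beta-lactamase reporter measurement, cytotoxicity is scored by CellTiter-Glo. HEK293H PPARd-bla cells receive compound for 17 h at 37C following a 5 h settling period.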

[11] = qHTS assay to identify small molecule antagonists of the peroxisome proliferator-activated receptor delta (PPARd) signaling pathway - cell viability counter screen (AID 743213); note: nearly all actives have a fitted effect of over 50% in size
Method in brief: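 HEK293H PPARd UAS-bla cells, 5 h pre-incubation, compound + L165041 300 nM final, 17 h 37 C; B/G FRET substrate 2 h RT; then CellTiter-Glo 30 min RT, luminescence.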

[12] = qHTS assay to identify small molecule antagonists of the farnesoid-X-receptor (FXR) signaling pathway - cell viability counter screen (AID 743221; active = well fitted cell-killing curve with a large enough effect in the repeat runs, not every such curve was filed as active; note: nearly all actives have a fitted effect of over 50% in size)
Method in brief: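 Here viability was scored by luminescence after CellTiter-Glo addition to wells already read for beta-lactamase. Prior treatment: compound plus CDCA (50 uM final), 16 h, 37 C, HEK 293T FXR-bla cells.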

[13] = target: Vitamin D3 receptor (Homo sapiens) (UniProt P11473); experiment: qHTS assay to identify small molecule agonists of the vitamin D receptor (VDR) signaling pathway (AID 743222; calls by dose curve)
Method in brief: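 VDR-bla cells were seeded, left 4 h, treated with compounds in DMSO for 16 h, incubated 2 h at RT with B/G FRET substrate, and read for fluorescence.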

[14] = target: Vitamin D3 receptor (Homo sapiens) (UniProt P11473); experiment: qHTS assay to identify small molecule antagonists of the vitamin D receptor (VDR) signaling pathway (AID 743223; active = well fitted inhibition curve with a large enough effect in the signal ratio in the repeat runs, not every such curve was filed as active; the % refers to the signal ratio)
Method in brief: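 Inhibition of agonist-driven VDR signalling is scored in VDR-bla cells: 3 nM final 1alpha,25-dihydroxyvitamin D3 plus compound, 16 h at 37C, then beta-lactamase detection by FRET substrate fluorescence after 2 h.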

[15] = target: Peroxisome proliferator-activated receptor gamma (Homo sapiens) (UniProt P37231); experiment: qHTS assay to identify small molecule agonists of the peroxisome proliferator-activated receptor gamma (PPARg) signaling pathway (AID 743094; active = well fitted activation curve with a large enough effect in the signal ratio in the repeat runs, not every such curve was filed as active; the % refers to the signal ratio)
Method in brief: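 Following 5 h plating at 37C, PPARg-bla HEK293H cells receive compound or DMSO for 17 h; fluorescence intensity is recorded after LiveBLAzer B/G loading for 1 h at room temperature.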

[16] = target: Peroxisome proliferator-activated receptor delta (Homo sapiens) (UniProt Q03181); experiment: qHTS assay to identify small molecule agonists of the peroxisome proliferator-activated receptor delta (PPARd) signaling pathway (AID 743212; calls by dose curve)
Method in brief: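 Quantitative high-throughput agonist screen in a HEK293H beta-lactamase reporter line under UAS control. Compounds in DMSO, at 37 C. Fluorescence read after 2 h with FRET substrate at room temperature.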

[17] = target: Peroxisome proliferator-activated receptor delta (Homo sapiens) (UniProt Q03181); experiment: qHTS assay to identify small molecule antagonists of the peroxisome proliferator-activated receptor delta (PPARd) signaling pathway (AID 743215; active = well fitted inhibition curve with a large enough effect in the signal ratio in the repeat runs, not every such curve was filed as active; the % refers to the signal ratio;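 note: cells stimulated with agonist L165041 at 300 nM final during compound exposure; series mostly up to about 62 µM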)
Method in brief: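 With L165041 present at 300 nM final, compounds were incubated 17 h at 37 C on PPARd UAS-bla HEK293H cells. A FRET-based beta-lactamase substrate was then applied for 2 h at room temperature and fluorescence intensity recorded.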

[18] = qHTS assay to identify small molecule agonists of the farnesoid-X-receptor (FXR) signaling pathway - cell viability counter screen (AID 743218); note: nearly all actives have a fitted effect of over 45% in size
Method in brief: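 After 16 h at 37 C with test compounds, FXR-bla HEK 293T cells were given LiveBLAzer B/G substrate for 2 h at RT and then CellTiter-Glo; luminescence was taken after 30 min.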

[19] = target: Bile acid receptor (Homo sapiens) (UniProt Q96RI1); experiment: qHTS assay to identify small molecule antagonists of the farnesoid-X-receptor (FXR) signaling pathway (AID 743217; active = well fitted inhibition curve with a large enough effect in the signal ratio in the repeat runs, not every such curve was filed as active; the % refers to the signal ratio)
Method in brief: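 In this cell-based antagonist screen, inhibition of CDCA-driven (50 uM final) UAS-beta-lactamase expression in HEK 293T cells was measured by FRET fluorescence following 16 h compound exposure at 37 °C.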

[20] = target: Bile acid receptor (Homo sapiens) (UniProt Q96RI1); experiment: qHTS assay to identify small molecule agonists of the farnesoid-X-receptor (FXR) signaling pathway (AID 743220; active = well fitted activation curve with a large enough effect in the signal ratio in the repeat runs, not every such curve was filed as active; the % refers to the signal ratio)
Method in brief: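 Beta-lactamase reporter under UAS control in GeneBLAzer FXR HEK 293T cells (5000/well) measured with LiveBLAzer FRET substrate after 2 h at room temperature. Compound exposure lasted 16 h at 37C.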

Measured: Potency

Sequence of Vitamin D3 receptor (Homo sapiens) (P11473 whole entry, looked up): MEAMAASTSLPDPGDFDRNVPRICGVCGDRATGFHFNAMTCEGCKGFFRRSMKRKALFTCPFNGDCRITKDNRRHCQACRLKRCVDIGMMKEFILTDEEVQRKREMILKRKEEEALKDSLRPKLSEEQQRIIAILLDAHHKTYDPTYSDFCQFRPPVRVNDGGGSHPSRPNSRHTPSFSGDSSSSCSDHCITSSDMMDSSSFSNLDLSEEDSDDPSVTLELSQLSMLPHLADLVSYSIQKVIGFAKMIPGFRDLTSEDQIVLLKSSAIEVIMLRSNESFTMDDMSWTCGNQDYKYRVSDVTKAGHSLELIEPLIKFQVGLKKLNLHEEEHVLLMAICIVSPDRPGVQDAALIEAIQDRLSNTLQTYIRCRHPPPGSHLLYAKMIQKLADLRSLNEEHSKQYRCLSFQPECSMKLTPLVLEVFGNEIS
Sequence of Peroxisome proliferator-activated receptor delta (Homo sapiens) (Q03181 whole entry, looked up): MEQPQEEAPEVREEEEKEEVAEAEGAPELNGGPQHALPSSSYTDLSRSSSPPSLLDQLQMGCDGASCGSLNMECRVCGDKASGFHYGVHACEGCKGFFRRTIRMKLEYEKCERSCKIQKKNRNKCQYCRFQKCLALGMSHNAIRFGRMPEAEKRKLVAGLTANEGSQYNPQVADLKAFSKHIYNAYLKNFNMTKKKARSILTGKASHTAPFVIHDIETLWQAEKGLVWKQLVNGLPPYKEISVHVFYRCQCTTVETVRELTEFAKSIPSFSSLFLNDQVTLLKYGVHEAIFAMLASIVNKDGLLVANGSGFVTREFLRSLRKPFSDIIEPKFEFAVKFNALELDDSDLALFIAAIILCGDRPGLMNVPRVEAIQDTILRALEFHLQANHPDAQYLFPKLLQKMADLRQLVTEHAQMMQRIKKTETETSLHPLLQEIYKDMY
Sequence of Aryl hydrocarbon receptor (Homo sapiens) (P35869 whole entry, looked up): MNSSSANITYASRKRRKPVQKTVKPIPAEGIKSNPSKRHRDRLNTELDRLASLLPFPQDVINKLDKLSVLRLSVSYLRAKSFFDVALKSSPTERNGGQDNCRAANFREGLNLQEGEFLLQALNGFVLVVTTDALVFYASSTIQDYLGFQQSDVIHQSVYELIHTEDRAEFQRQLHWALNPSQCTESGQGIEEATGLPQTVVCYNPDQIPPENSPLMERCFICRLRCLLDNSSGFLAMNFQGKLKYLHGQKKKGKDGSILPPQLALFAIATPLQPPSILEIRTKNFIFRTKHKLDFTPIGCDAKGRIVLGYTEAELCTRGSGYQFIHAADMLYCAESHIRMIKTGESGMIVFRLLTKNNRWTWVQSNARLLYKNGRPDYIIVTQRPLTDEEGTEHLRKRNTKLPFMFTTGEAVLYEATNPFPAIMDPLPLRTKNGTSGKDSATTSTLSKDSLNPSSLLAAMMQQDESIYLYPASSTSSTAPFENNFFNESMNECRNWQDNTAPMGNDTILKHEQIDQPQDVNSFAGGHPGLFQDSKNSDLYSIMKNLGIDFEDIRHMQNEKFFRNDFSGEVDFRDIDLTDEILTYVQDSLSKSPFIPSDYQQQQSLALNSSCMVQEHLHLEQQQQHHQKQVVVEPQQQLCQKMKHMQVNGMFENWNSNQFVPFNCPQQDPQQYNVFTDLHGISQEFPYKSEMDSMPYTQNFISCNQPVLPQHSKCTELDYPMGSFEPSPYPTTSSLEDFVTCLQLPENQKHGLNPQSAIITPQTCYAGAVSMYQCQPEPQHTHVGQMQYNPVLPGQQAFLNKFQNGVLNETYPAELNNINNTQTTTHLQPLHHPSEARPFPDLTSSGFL
Sequence of Peroxisome proliferator-activated receptor gamma (Homo sapiens) (P37231 whole entry, looked up): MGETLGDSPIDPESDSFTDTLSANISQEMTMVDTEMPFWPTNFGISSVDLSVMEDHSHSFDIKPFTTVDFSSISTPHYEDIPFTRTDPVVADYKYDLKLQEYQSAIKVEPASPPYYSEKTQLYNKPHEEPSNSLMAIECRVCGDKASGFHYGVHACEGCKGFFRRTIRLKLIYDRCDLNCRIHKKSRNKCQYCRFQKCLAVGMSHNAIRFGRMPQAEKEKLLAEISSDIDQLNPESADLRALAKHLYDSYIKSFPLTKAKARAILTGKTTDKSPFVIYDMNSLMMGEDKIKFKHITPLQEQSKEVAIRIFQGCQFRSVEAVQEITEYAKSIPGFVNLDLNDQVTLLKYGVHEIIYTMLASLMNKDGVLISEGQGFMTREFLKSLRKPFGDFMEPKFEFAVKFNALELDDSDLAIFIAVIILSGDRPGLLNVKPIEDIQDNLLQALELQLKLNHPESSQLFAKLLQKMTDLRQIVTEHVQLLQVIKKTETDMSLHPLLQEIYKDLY
Sequence of Bile acid receptor (Homo sapiens) (Q96RI1 whole entry, looked up): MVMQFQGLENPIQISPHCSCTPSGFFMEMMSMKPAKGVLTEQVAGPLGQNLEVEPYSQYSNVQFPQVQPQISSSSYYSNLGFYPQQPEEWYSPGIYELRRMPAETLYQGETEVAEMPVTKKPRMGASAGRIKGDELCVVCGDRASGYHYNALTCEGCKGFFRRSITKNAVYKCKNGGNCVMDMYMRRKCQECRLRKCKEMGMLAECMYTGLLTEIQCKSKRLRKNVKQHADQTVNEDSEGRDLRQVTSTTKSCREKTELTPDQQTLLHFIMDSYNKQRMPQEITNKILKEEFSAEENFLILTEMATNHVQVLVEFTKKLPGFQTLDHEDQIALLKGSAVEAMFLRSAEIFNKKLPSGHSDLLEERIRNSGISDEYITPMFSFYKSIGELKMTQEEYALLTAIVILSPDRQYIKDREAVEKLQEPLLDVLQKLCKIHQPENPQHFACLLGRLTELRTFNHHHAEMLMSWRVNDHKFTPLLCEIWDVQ

OC[C@H]1O[C@@H]2O[C@H]3[C@H](O)[C@@H](O)[C@@H](O[C@H]4[C@H](O)[C@@H](O)[C@@H](O[C@H]5[C@H](O)[C@@H](O)[C@@H](O[C@H]6[C@H](O)[C@@H](O)[C@@H](O[C@H]7[C@H](O)[C@@H](O)[C@@H](O[C@H]8[C@H](O)[C@@H](O)[C@@H](O[C@H]9[C@H](O)[C@@H](O)[C@@H](O[C@H]1[C@H](O)[C@H]2O)O[C@@H]9CO)O[C@@H]8CO)O[C@@H]7CO)O[C@@H]6CO)O[C@@H]5CO)O[C@@H]4CO)O[C@@H]3CO
inactive: [1] | [2] | [3] | [4] | [5] | [6] | [7] | [8] | [9] | [10] | [11] | [12] | [13] | [14]

CC(=O)OC(C)(C)C
inactive: [1] | [2] | [15] | [5] | [6] | [7] | [8] | [9] | [10] | [16] | [11] | [17] | [18] | [12]

Nc1cc(N)cc(C(=O)O)c1
inactive: [1] | [2] | [3] | [5] | [7] | [9] | [10] | [16] | [11] | [17] | [12] | [13]

CCCCCOC(=O)Nc1nc(=O)n([C@@H]2O[C@H](C)[C@@H](O)[C@H]2O)cc1F
inactive: [1] | [2] | [3] | [4] | [5] | [6] | [7] | [8] | [9] | [10] | [16] | [11] | [18] | [12] | [13] | [14]

C/C=C1\C(=O)C[C@H]2[C@@H]3CCC4=CC(=O)CC[C@]4(C)[C@H]3CC[C@]12C
inactive: [1] | [2] | [3] | [5] | [7] | [8] | [9] | [10] | [11] | [18] | [12] | [13]

O=S(=O)(O)c1ccccc1O
inactive: [1] | [2] | [15] | [4] | [5] | [7] | [8] | [9] | [10] | [11] | [17] | [12]

CNc1ncnc2nc[nH]c12
inactive: [1] | [2] | [3] | [15] | [7] | [8] | [9] | [10] | [16] | [17] | [18] | [13]

CCCOCC(C)OCC(C)O (centres undefined)
inactive: [1] | [2] | [3] | [7] | [8] | [9] | [10] | [11] | [19] | [20] | [13] | [14]

CCCCN(CCO)CCO
inactive: [1] | [2] | [3] | [15] | [6] | [7] | [8] | [9] | [10] | [11] | [12] | [13] | [14]

CC(C)COC(=O)C(C)C
inactive: [1] | [2] | [3] | [5] | [6] | [7] | [9] | [10] | [11] | [17] | [18] | [13]

Source: PubChem BioAssay (Tox21)
